Screening data (PubChem BioAssay)
TGFb SMAD3 inh: qHTS for Inhibitors of TGF-b; AID 588855, 2011; hit rate 1.2% among 410,000; HepG2 CAGA-GFP TGF-b/SMAD3 reporter, GFP fluorescence, 18 h; TGF-beta stimulated, 500 pg/mL final; Potency, µM (doses to about 46.1 µM), inactives show top-dose activity, negative = inhibition, hits mostly inhibitors; also: % is scaled to controls: 0 for no effect and ±100 for the full control effect; nearly all actives have a fitted effect of over 65% in size
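GFP signal (ex488/em500-530) from TGF-beta-stimulated HEPG2 CAGA-GFP cells, 500 pg/mL final, 18 h at 37 degrees C in DMEM plus 1% FBS, normalized to unstimulated and DMSO-stimulated controls.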
HT1080NT lethal: qHTS for induction of synthetic lethality in tumor cells producing 2HG: qHTS for the HT-1080-NT fibrosarcoma cell line; AID 686970, 2013; HT-1080-NT fibrosarcoma viability, CellTiter-Glo ATP luminescence, 48 h; hit rate 1.6% among 360,000; Potency, µM (highest dose often 46.1 µM), for the others: at the highest dose activity, negative = less viability, hits mostly cytotoxic;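 also: NT is the 2HG producing partner of a matched IDH1 knockdown line; 0% = DMSO-treated cells and -100% = media-only wells without cells; nearly all actives have a fitted effect of over 55% in size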
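Toxicity toward the 2HG-producing NT line was scored as %Activity, normalised to DMSO and no-cell wells, from CellTiter-Glo luminescence after 48 hours' treatment.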
ATXN2 expr inh: Primary qHTS for Inhibitors of ATXN expression. HEK-293 ATXN2-luciferase reporter, luminescence, 24 h. Potency, µM (doses to about 57 µM), for inactives: at the top dose activity change, negative = inhibition, usual class: inhibitors. hit rate 0.72% among 360,000. AID 1745845, 2022; also: % is scaled to controls: 0 for no effect and ±100 for the full control effect; nearly all actives have a fitted effect of over 55% in size
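qHTS (up to 57 uM final) was run with 24 h compound exposure of reporter cells at 37 °C. Each well was multiplexed: SteadyGlo luminescence measured ATXN2-luciferase expression after a fluorogenic Gly-Phe-AFC viability readout (25 uM final).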
S2 tox: Viability Counterscreen for Primary qHTS for Inhibitors of ATXN expression | hit rate 0.49% among 400,000 | AID 651635, 2014 | Potency, µM (series often up to 56.7 µM), usual class: cytotoxic | S2 cells (HEK-293 line with an ATXN2-luciferase reporter) viability, CellTiter-Fluor protease fluorescence, 24 h; also: nearly all actives have a fitted effect of over 40% in size
HT1080 IDH1KD tx: qHTS for induction of synthetic lethality in tumor cells producing 2HG: qHTS for the HT-1080-IDH1KD cell line; HT-1080 IDH1 knockdown viability, ATP luminescence, 48 h; hit rate 2% among 360,000; Potency, µM (doses to about 46.1 µM), inactives show top-dose activity, negative = toxicity, actives largely listed as cytotoxic; AID 686971, 2013;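 also: 0% = DMSO wells and -100% = cell-free medium wells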
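Knockdown cells (IDH1KD HT-1080) received compounds 2 h after plating at 750 cells/well and were kept 48 h at 37 °C in 5% FBS RPMI. A CellTiter-Glo luminescence read gave % activity for curve fitting.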
HepG2 tox: qHTS for Inhibitors of TGF-b: Cytotox Counterscreen | HepG2 CAGA-GFP viability, ATP luminescence, 18 h | Potency, µM (series often up to 46.1 µM), for the others: top-dose activity change, negative = cytotoxicity, most hits filed as cytotoxic | hit rate 0.76% among 410,000 | AID 588856, 2011
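HepG2 CAGA-GFP cells (1000/well, DMEM with 1% FBS) received compound, then TGF-beta at 500 pg/mL final, and were incubated 18 hours at 37 degrees C. Viability was read by CellTiter-Glo luminescence. Media-only wells were set as complete cell-killing and DMSO as no toxicity.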
Starred values were filed as active, the others as inactive. This is a sample that favours compounds with a hit; in the whole collection about 3.9% have one here. Calls follow the shape of the dose curve; as a rule, active = well fitted curve in the direction sought with a large enough effect; inconclusive = small, poorly fitted or top-dose-only effect, or another doubt; inactive = no such curve, though single readings can be large; an effect the other way counts as inactive or inconclusive. Potency is read from the fitted curve at half-maximal effect.

For Cc1cc2c(cc1S(=O)(=O)CCC(=O)N1CCCCC1C)OCC(=O)N2 (stereo unspecified) the results were TGFb SMAD3 inh 7.2%, ATXN2 expr inh 12.1%, S2 tox inconclusive and HepG2 tox -9.6%.
O=C(Nc1ccc(S(=O)(=O)NC2=NCCCCC2)cc1)c1cccs1 was read as TGFb SMAD3 inh 0.1%, HT1080NT lethal -1.1%, S2 tox inactive, HT1080 IDH1KD tx 13.8% and HepG2 tox -14.3%.
O=C(Cn1nc(C(F)(F)F)c2c1CCCC2)Nc1cccc(Cl)c1 was read as TGFb SMAD3 inh 11.2µM*, ATXN2 expr inh inconclusive, S2 tox inconclusive and HepG2 tox -71.5%.
COc1cccc(OCC(O)CNC(C)c2ccccc2)c1 (stereo unspecified) was read as TGFb SMAD3 inh -19.4%, HT1080NT lethal -21.4%, ATXN2 expr inh -15.6%, S2 tox inactive, HT1080 IDH1KD tx inconclusive and HepG2 tox -22.2%.
For Cc1cc(C)c(S(=O)(=O)/N=C2\C=C(Nc3ccc(C(=O)O)cc3)C(=O)c3ccccc32)c(C)c1 the results were TGFb SMAD3 inh inconclusive, HT1080NT lethal 8.2µM*, ATXN2 expr inh 28.2µM*, S2 tox inconclusive, HT1080 IDH1KD tx 4.11µM* and HepG2 tox 15.8µM*.
For O=C(N/N=C/c1c[nH]c2ccccc12)C1COc2ccccc2O1 (stereo unspecified) the results were TGFb SMAD3 inh inconclusive, HT1080NT lethal 3.66µM*, ATXN2 expr inh -2.6%, S2 tox inconclusive, HT1080 IDH1KD tx 5.8µM* and HepG2 tox 1.6%.
For COc1cccc(Cc2nc3ccccc3nc2SCC(=O)N2CCCCC2C)c1 (stereo unspecified) the results were TGFb SMAD3 inh 11.2µM*, ATXN2 expr inh inconclusive, S2 tox inconclusive and HepG2 tox -29.0%.
`COC(=O)c1ccc(Cl)c(NS(=O)(=O)c2ccc3c(c2)OCCO3)c1` gave TGFb SMAD3 inh -8.0%, HT1080NT lethal inconclusive, ATXN2 expr inh -12.3%, S2 tox inactive, HT1080 IDH1KD tx 4.61µM* and HepG2 tox -5.2%.
Screening CN(C)c1ccc(C=Cc2ccnc3ccccc23)cc1N returned TGFb SMAD3 inh inconclusive, HT1080NT lethal 23.1µM*, ATXN2 expr inh inconclusive, S2 tox inactive, HT1080 IDH1KD tx inconclusive and HepG2 tox -40.8%.
CCOC(=O)/C=C/C(=O)Nc1ccc(S(=O)(=O)Nc2c(C)cc(C)cc2C)cc1 was read as TGFb SMAD3 inh inconclusive, HT1080NT lethal inconclusive, ATXN2 expr inh inconclusive, S2 tox inconclusive, HT1080 IDH1KD tx -24.6% and HepG2 tox -37.9%.
CCN1CCN(Cc2ccc(NC(=O)c3ccc(C)c(NC(=O)c4nccn4C)c3)cc2C(F)(F)F)CC1 was read as TGFb SMAD3 inh inconclusive, HT1080NT lethal 5.0%, ATXN2 expr inh -7.5%, S2 tox inactive, HT1080 IDH1KD tx 1.8% and HepG2 tox -22.7%.
For CCCCCCC[n+]1ccc(/C=C/c2c[nH]c3ccccc23)c2ccccc21 the results were TGFb SMAD3 inh 7.08µM* and HepG2 tox 12.6µM*.
O=C(c1cccc(F)c1F)N1CCOc2ccc(CN3CCN(Cc4ccccn4)CC3)cc2C1 was read as S2 tox inactive.
Screening COc1ccc(Nc2ncc(C(=O)Nc3cccc(Cl)c3)c3ccccc23)cc1 returned TGFb SMAD3 inh inconclusive, ATXN2 expr inh 6.1%, S2 tox inactive and HepG2 tox -38.6%.
`O=C1CC(c2cccc(Cl)c2)Cc2nc(N3CCN(c4ccccc4)CC3)ncc21` (stereo unspecified) gave TGFb SMAD3 inh 4.7%, HT1080NT lethal 12.0%, ATXN2 expr inh -8.5%, S2 tox inactive, HT1080 IDH1KD tx 11.7% and HepG2 tox 12.0%.
`Cc1cc(C)c2ccc(N)nc2c1O` gave TGFb SMAD3 inh -13.8%, HT1080NT lethal 10.3µM*, ATXN2 expr inh inconclusive, HT1080 IDH1KD tx inconclusive and HepG2 tox -36.3%.
Screening COc1nn(-c2ccccc2)c(=O)c(Cl)c1Cl returned TGFb SMAD3 inh 14.1µM*, HT1080NT lethal 11.6µM*, ATXN2 expr inh inconclusive, S2 tox inconclusive, HT1080 IDH1KD tx 13µM* and HepG2 tox 14.1µM*.
`Fc1ccc(-c2nnc(NC3=NCCCCC3)o2)cc1` gave TGFb SMAD3 inh 4.8%, HT1080NT lethal inconclusive, ATXN2 expr inh 3.98µM*, S2 tox inactive, HT1080 IDH1KD tx inconclusive and HepG2 tox 12.6µM*.
`COc1ccc2c(c1)c1c(c(=O)n(-c3ccc(OC)c(OC)c3)c(=O)n1Cc1ccccc1C)n2C` gave TGFb SMAD3 inh 15.5% and HepG2 tox 1.3%.
For N#CC1=C(N)Oc2cc(O)ccc2C1c1cccs1 (stereo unspecified) the results were TGFb SMAD3 inh 9.2%, HT1080NT lethal -17.2%, ATXN2 expr inh 4.7%, S2 tox inactive, HT1080 IDH1KD tx -20.3% and HepG2 tox -33.1%.
CC(C)CCn1c(=O)c2ccccc2n2c(CCl)nnc12 was read as TGFb SMAD3 inh 3.5%, HT1080NT lethal 18.4µM*, ATXN2 expr inh inconclusive, S2 tox inconclusive, HT1080 IDH1KD tx inconclusive and HepG2 tox -2.9%.
Screening CCOc1ccc(S(=O)(=O)NCc2cccnc2)cc1NC(=O)c1ccccc1F returned TGFb SMAD3 inh 33.9%, HT1080NT lethal -1.2%, ATXN2 expr inh -33.1%, S2 tox inactive, HT1080 IDH1KD tx -23.6% and HepG2 tox -4.7%.
For Cc1ccc(NC(=O)CSc2nc3ccccc3c(=O)n2CCCC(=O)NCCCN2CCOCC2)cc1C the results were TGFb SMAD3 inh -0.9%, HT1080NT lethal 16.4µM*, ATXN2 expr inh -18.9%, S2 tox inactive, HT1080 IDH1KD tx inconclusive and HepG2 tox 36.0%.
Screening COc1cc2nc(C#N)nc(N)c2cc1OC returned HT1080NT lethal 21.5% and HT1080 IDH1KD tx 16.1%.
Screening C=CCn1c(C)cc(C(=O)CN2NS(=O)(=O)c3ccccc3C2=O)c1C returned TGFb SMAD3 inh inconclusive, HT1080NT lethal 16.4µM*, S2 tox inconclusive, HT1080 IDH1KD tx 18.4µM* and HepG2 tox -11.4%.
Screening Nc1c(N(CCC2=CCCCC2)C(=O)CCCOc2ccccc2)c(=O)[nH]c(=O)n1Cc1ccccc1 returned TGFb SMAD3 inh -10.7%, HT1080NT lethal -10.0%, ATXN2 expr inh 7.7%, S2 tox inconclusive, HT1080 IDH1KD tx -1.4% and HepG2 tox 2.9%.
OC(c1cccc(Cl)c1)c1nc(-c2ccc(Cl)cc2)cs1 (stereo unspecified) was read as TGFb SMAD3 inh 12.6µM*, HT1080NT lethal -5.1%, ATXN2 expr inh -24.8%, S2 tox inactive, HT1080 IDH1KD tx inconclusive and HepG2 tox 12.6µM*.
Screening CCCCCCCCCCCC[N+](C)(C)Cc1ccccc1 returned ATXN2 expr inh 25.1µM* and S2 tox 31.6µM*.
